PP5 inh – PP5 (human) phosphatase inhibition; P53041; purified PP5c, OMFP substrate fluorescence; inhibition, % at 6.7 µM; hit rate 0.18% among 320,000; AID 1987;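 active means inhibition above the campaign's mean inhibition across all tested compounds plus 3 SD, cut at about 9.5% in these data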
Target sequence (P53041 whole entry, looked up): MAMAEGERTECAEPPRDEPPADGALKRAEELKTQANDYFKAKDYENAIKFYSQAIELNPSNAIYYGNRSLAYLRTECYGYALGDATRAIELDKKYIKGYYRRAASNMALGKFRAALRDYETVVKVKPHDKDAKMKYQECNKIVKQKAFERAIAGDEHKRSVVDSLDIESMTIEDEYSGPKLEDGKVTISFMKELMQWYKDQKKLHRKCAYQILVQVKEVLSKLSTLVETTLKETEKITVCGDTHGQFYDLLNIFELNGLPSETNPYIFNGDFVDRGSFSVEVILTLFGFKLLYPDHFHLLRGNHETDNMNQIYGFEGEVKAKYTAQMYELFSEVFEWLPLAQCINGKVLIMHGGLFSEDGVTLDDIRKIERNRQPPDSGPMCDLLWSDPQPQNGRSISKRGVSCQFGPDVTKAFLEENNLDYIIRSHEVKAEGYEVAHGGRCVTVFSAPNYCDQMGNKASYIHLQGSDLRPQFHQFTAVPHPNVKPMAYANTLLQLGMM
PAFAH1B2 FP inh – blocks human PAF acetylhydrolase 1b catalytic subunit 2; P68402; recombinant PAFAH1B2, FP-rhodamine activity probe, fluorescence polarization; inhibition, % at 3.39 µM; hit rate 1.2% among 340,000; AID 492953;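 active means inhibition above the mean of all tested compounds plus 3 SD, cut at about 24% in these data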
PAFAH2 FP inh – PAFAH2 (human) inhibition; hit rate 0.99% among 340,000; recombinant PAFAH2, FP-rhodamine activity probe, fluorescence polarization; inhibition, % at 3.39 µM; AID 492956;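 active means inhibition above the mean over all tested compounds plus 3 SD, cut at about 30% in these data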;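 further: inhibitors block probe labeling of enzyme so polarization drops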
Fh CTSL1 inh – counter-screen for PFM18AAP inhibitors: inhibitors of F. hepatica cathepsin L1; recombinant F. hepatica cathepsin L1, Z-Leu-Arg-MCA fluorescence; hit rate 0.49% among 300,000; inhibition, % at 5.96 µM;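 active means inhibition above the mean of all tested compounds plus 3 SD, set per screening campaign, cut at about 17% in these data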
pPAFAH FP inh – pPAFAH (human) enzyme inhibition; hit rate 1.5% among 330,000; inhibition, % at 3.39 µM; Q13093; recombinant pPAFAH, FP-rhodamine probe fluorescence polarization;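 active means inhibition above the mean inhibition across the screen plus 3 SD, cut at about 25% in these data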;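 further: inhibitors block binding of the rhodamine activity-based probe so polarization drops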
PAFAH1B3 FP inh – inhibitors of human PAFAH1B3 | Q15102 | recombinant PAFAH1B3, FP-rhodamine probe, fluorescence polarization | inhibition, % at 3.39 µM | AID 492972 | hit rate 0.28% among 340,000;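 active means inhibition above the screen-wide average of all tested compounds plus 3 SD, cut at about 25% in these data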
Of the large screens only hits and unclear results are named; the others gave an inactive call. Rows were chosen to be rich in hits. Some 3% of all compounds tested hit in one or more screens of this group.

CCC(C)(C)C1CCc2c(sc(NC(=O)c3ccccc3C(=O)O)c2C#N)C1 (configuration not stated)	PAFAH1B2 FP inh 67, pPAFAH FP inh 32
Oc1ccc(/C=N/Nc2ncnc3c2ncn3Cc2ccccc2)cc1O	pPAFAH FP inh 30.4
Cc1cccc(N2CCN(C(=O)N3CCCCC3)CC2)c1C	pPAFAH FP inh 28.5
COc1cc(C(=O)OCC2CC(c3ccccc3)=NO2)cc(OC)c1OC (configuration not stated)	none
Cc1ccc(-c2c3c([nH]c(=S)c2C#N)CCCC3)o1	pPAFAH FP inh 25
CCOC(=O)N1CCN(C(=O)CN(C2CCCCC2)S(=O)(=O)c2ccc(C)cc2)CC1	none
CCCn1cc2c(c1-c1ccc(C)cc1)c(=O)n(C)c(=O)n2C	none
Cc1c(/C=N\NC(=O)C2COc3ccc(C(C)(C)C)cc3O2)c2ccccc2n1C (configuration not stated)	pPAFAH FP inh 26.9
CN(C)c1ccc(Nc2ccc([N+](=O)[O-])cn2)cc1	none
Cc1ccccc1NC(=O)CN1C(=O)NC2(CCCCCCC2)C1=O	none (no result: PP5 inh, Fh CTSL1 inh, pPAFAH FP inh)
O=C(CNc1ccc2c(c1)OCO2)N/N=C\c1cn(Cc2ccccc2)c2ccccc12	pPAFAH FP inh 30.3
Cc1ccc(C2(C)NC(=O)N(CC(=O)NCCN3C(=O)S/C(=C\c4cccnc4)C3=O)C2=O)cc1 (configuration not stated)	none (no result: PP5 inh, Fh CTSL1 inh, pPAFAH FP inh)
Cc1ccc2[nH]cc(C(=O)CCl)c2c1	Fh CTSL1 inh 60.9
COc1ccc(C(=O)Nn2c(C)nc3ccccc3c2=O)cc1[N+](=O)[O-]	none
O=C(N/N=C/c1c[nH]c2ccccc12)c1ccc(O)c(O)c1	PAFAH1B2 FP inh 24.8
Cc1cc(C)c2c(N)c(C(=O)Nc3ccc([N+](=O)[O-])cc3)sc2n1	none
COc1ccc(S(=O)(=O)N2CCOCC2)cc1NC(=O)Cc1ccc2c(c1)OCCO2	none (no result: Fh CTSL1 inh)
Cc1ccsc1-c1nc(-c2ccccc2)c(-c2ccccc2)[nH]1	Fh CTSL1 inh 19
CN(C)C1CCN(Cc2cc(COCc3ccccc3)c3cccnc3c2O)C1 (configuration not stated)	pPAFAH FP inh 25 (no result: PP5 inh, Fh CTSL1 inh)
Cc1cc(=O)[nH]c2ccc(S(=O)(=O)Nc3ccccc3)cc12	pPAFAH FP inh 26.1
CCCC(=O)N(c1ccc2oc(=O)sc2c1)S(=O)(=O)c1cccs1	PAFAH2 FP inh 34.6
COc1cc(CN2CCC(CCC(=O)NC3CC3)CC2)cc(Cl)c1OC	none
CC(C)NC(=O)NC(=O)CN1c2cccc3cccc(c23)S1(=O)=O	none
COc1ccc(CCN(C)C(=O)C2CCN(C(=O)Nc3ccccc3)CC2)cc1OC	none
CS(=O)(=O)NCCCCNc1ccc(C(F)(F)F)cc1[N+](=O)[O-]	pPAFAH FP inh 25.6
N#CCC(=O)c1ccccc1Oc1ccc(Cl)cc1	pPAFAH FP inh 25.0
COc1ccc(OC)c(-c2cc(C(=O)Nc3c(C)nn(Cc4ccccc4Cl)c3C)no2)c1	none
COc1ccc(CCNc2nc(-c3ccc(F)cc3)c(CC(=O)O)s2)cc1OC	none
Cc1c(Cl)cccc1NCC(=O)NN=C1CCCC1	none
Cc1nc2ccc(S(=O)(=O)NCC(=O)NCCc3ccc(Cl)cc3)cc2s1	PAFAH1B2 FP inh 24.5
COC(C[C@H]1O[C@@H]1C(=O)[C@H](C)OCc1ccccc1)OC	Fh CTSL1 inh 74
CC(=O)N1CCN(c2ccc(OC[C@H]3CO[C@](Cn4ccnc4)(c4ccc(Cl)cc4Cl)O3)cc2)CC1	pPAFAH FP inh 26
NC(=O)c1ccc(NC(=O)CCC(=O)c2cccs2)cc1	none
COc1cc(NC(=O)c2cc3ccccc3cc2O)c(OC)cc1Cl	none
CSCCC(NS(=O)(=O)c1ccc(Cl)cc1)C(=O)OCC(=O)NC1CC1 (configuration not stated)	none
O=C(COC(=O)c1ccc2ncsc2c1)NC(=O)c1ccccc1	none
CCn1cc(C(=O)N(C)CC(OC)OC)c(=O)c2cc(S(=O)(=O)N3CCOCC3)ccc21	none
Cc1ccc(S(=O)(=O)N2[C@@H](c3ccc(C(C)(C)C)cc3)C(C(=O)O)=CC[C@H]2c2cccc(Cl)c2)cc1	PAFAH1B2 FP inh 78.1 (no result: PP5 inh, Fh CTSL1 inh)
O=S(=O)(Nc1ccc(Cc2ccncc2)cc1)c1ccc(Cl)c(Cl)c1	pPAFAH FP inh 24.6
NS(=O)(=O)c1ccc(-c2ccc(C=O)o2)cc1	none (no result: PAFAH1B2 FP inh, PAFAH2 FP inh, PAFAH1B3 FP inh)
NC(=O)c1ccc(NC(=O)COC(=O)c2c[nH]c3ccccc23)cc1	none (no result: PP5 inh, Fh CTSL1 inh, pPAFAH FP inh)
COc1ccc(S(=O)(=O)NCC(=O)NCCc2ccc(OC)c(OC)c2)cc1	none (no result: PAFAH1B2 FP inh, PAFAH2 FP inh, PAFAH1B3 FP inh)
COc1cccc(/C=C/C(=O)OCC(=O)NCC2CCCO2)c1 (configuration not stated)	none
Cc1ccc(C(=O)Nc2ncc(C)s2)o1	none
Cc1ccc(S(=O)(=O)N2[C@@H](c3ccc(C(C)(C)C)cc3)C(C(=O)O)=CC[C@H]2c2ccc(Cl)c(Cl)c2)cc1	PAFAH1B2 FP inh 75.9 (no result: PP5 inh, Fh CTSL1 inh)
Cc1ccc(Cl)c(NC(=O)COC(=O)C2CCC2)c1Cl	none
O=C(c1ccc2c(=O)n(Cc3ccc4c(c3)OCO4)c(=S)[nH]c2c1)N1CCCCC1	none
COc1cc(OC)c(C2CC(=O)N3CN(c4ccccc4C)CSC3=C2C#N)cc1OC (configuration not stated)	Fh CTSL1 inh 30.8 (no result: PAFAH1B2 FP inh, PAFAH2 FP inh, PAFAH1B3 FP inh)
Cn1cnc(S(=O)(=O)Nc2ccc(Cl)c(C(F)(F)F)c2)c1	none
Cc1c(C(=O)OCC(=O)N(C)Cc2ccc(Cl)cc2)oc2ccccc12	none (no result: Fh CTSL1 inh)
Cc1ccc(NC(=O)Cc2nc(COC(=O)c3c(F)cccc3Cl)cs2)cc1	none (no result: PP5 inh, Fh CTSL1 inh)
CCOc1ccc2nc(SCC(=O)NCC3CCCO3)c(C#N)cc2c1 (configuration not stated)	none
CCC(=O)NCC(c1cccs1)N1CCOCC1 (configuration not stated)	none
Cc1ccc(/C=N/Nc2ccc(C(=O)O)cc2)s1	pPAFAH FP inh 25.7
CCCCNc1c(-c2ccc(SC(C)CC)cc2)nc2ccccn12 (configuration not stated)	none
Cc1ccc(CNS(=O)(=O)c2ccc3c(c2)OCCO3)cc1	PAFAH1B2 FP inh 26.9
O=C(CSc1nc2ccccc2c(=O)n1-c1ccccc1)N1CCCc2ccccc21	Fh CTSL1 inh 36.0
O=C(NNC(=O)c1cc2ccccc2cc1O)Nc1ccc(F)cc1F	pPAFAH FP inh 26, PAFAH1B3 FP inh 29
CCOC(=O)N/N=C/c1ccc(OCCSc2ccc(Cl)cc2)c(OC)c1	pPAFAH FP inh 34.4
Cc1cc(NC(=O)CSCC(=O)Nc2nc3ccccc3s2)no1	none (no result: Fh CTSL1 inh)
Cc1ccc(C)c(OCc2cc(C(=O)NC3CCOC(C)(C)C3)no2)c1 (configuration not stated)	none

Screening data deposited in PubChem by The Scripps Research Institute Molecular Screening Center.
